Screens deposited in PubChem BioAssay by several laboratories.
Most compounds without a hit are left out; they make up all but 2% or so of the library.
ABHD5-PLIN5 inh: ABHD5-PLIN5 protein interaction inhibition. Split G. princeps luciferase complementation, luminescence, 4 h. Q00G26+Q8WTS1. 0.78% of 360,000 active. inhibition, % at 4 µM. AID 602281;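 active means inhibition above the mean inhibition across every tested compound plus 3 SD, cut at about 22% in these data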;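 further: 0% = DMSO only wells and the 100% control is not disclosed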
Exocytosis inh: lytic granule exocytosis inhibition | AID 651702 | TALL-104 LAMP-1 surface exposure, flow cytometry; cells stimulated with thapsigargin and PMA | 0.66% of 360,000 active | inhibition, % at 10 µM;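 active means inhibition above about 55%, limit read from the data; inconclusive means no clear call, values can overlap the other calls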
TLR4 MyD88 comp: TLR4-MyD88 interaction inhibition in cells; 0.18% of 200,000 active; O00206+Q99836; inhibition, % at 8.4 µM; AID 861; HeLa CL3-4 TLR4/MyD88 BLA complementation, FRET ratio; in the data active means inhibition above about 25%;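 further: 0% = vehicle and 100% = reference inhibitor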
B2AR ag: activates human beta-2 adrenergic receptor causing internalization | P07550 | Am2.2-beta2AR cells, FAP receptor internalization, flow cytometry | response, % (test concentration not listed) | 0.43% of 340,000 active | AID 504454;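 active means response above a set limit, near 3 SD of response in nonfluorescent compounds, cut at about 42% in these data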
TLR9-MyD88 inh: blocks human TLR9 binding to MyD88. Q9NR96+Q99836. CHO BLA complementation TLR9-MyD88, CCF4 FRET ratio. inhibition, % at 4.98 µM. 0.21% of 340,000 active;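 active means inhibition above the mean over all tested compounds plus 3 SD, cut at about 21% in these data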;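 further: 0% = DMSO only wells and 100% = clavulanate BLA inhibitor control wells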
Target sequence (Q99836 whole entry, looked up): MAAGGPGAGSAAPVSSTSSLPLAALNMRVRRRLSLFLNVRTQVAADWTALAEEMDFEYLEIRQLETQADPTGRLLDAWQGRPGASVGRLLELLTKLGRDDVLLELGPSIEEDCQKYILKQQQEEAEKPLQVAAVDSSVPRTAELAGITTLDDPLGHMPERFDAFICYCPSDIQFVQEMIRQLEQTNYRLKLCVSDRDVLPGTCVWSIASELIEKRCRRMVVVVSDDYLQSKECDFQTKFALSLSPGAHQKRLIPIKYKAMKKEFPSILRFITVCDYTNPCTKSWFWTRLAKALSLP
Target sequence (Q9NR96 whole entry, looked up): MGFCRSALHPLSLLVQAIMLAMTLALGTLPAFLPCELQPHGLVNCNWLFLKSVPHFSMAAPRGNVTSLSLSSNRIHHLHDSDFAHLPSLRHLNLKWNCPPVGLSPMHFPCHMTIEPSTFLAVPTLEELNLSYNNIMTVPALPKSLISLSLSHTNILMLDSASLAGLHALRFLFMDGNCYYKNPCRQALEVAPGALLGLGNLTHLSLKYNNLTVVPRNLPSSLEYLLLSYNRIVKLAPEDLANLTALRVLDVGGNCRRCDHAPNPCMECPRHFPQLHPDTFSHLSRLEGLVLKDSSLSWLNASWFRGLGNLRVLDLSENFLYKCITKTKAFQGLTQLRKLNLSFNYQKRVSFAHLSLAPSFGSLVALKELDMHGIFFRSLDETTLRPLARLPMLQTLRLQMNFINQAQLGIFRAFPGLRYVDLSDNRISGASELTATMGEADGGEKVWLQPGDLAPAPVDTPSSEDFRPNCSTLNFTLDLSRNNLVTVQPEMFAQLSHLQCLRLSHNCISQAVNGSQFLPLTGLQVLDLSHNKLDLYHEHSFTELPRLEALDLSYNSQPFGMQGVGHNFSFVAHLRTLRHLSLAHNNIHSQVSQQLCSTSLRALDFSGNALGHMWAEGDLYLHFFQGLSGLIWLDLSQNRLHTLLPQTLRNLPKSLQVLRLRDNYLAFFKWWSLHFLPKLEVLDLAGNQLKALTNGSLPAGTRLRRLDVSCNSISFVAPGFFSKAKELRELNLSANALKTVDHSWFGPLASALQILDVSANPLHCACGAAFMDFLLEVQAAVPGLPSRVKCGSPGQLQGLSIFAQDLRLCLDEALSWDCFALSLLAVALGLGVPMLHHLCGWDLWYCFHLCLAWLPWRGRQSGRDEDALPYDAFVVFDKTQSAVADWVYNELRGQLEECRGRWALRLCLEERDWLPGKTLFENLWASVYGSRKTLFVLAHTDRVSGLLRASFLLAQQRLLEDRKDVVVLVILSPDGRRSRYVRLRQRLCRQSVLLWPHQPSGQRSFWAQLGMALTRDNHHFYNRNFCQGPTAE
NOD2-RIPK2 inh: inhibitors of human NOD2-RIPK2 interaction; CHO BLA complementation NOD2-RIPK2, CCF4 ratio; O43353; 0.38% of 360,000 active; AID 624267; inhibition, % at 4.98 µM; in the data active means inhibition above about 21%;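 further: 0% = vehicle only and 100% = reference blocker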
NOD2-RIPK2 conf: confirmation of human NOD2-RIPK2 interaction inhibitors. shares compounds with NOD2-RIPK2 inh. CHO cells, NOD2-RIPK2 BLA complementation, CCF4 FRET. inhibition, % at 4.98 µM. 70% of 1,200 active. AID 624370;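 active means mean inhibition across replicates above a set limit taken from the earlier primary screen, cut at about 21% in these data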;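 further: 0% = DMSO-only wells and the high end = clavulanate BLA-blocked wells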
NOD2 BLA counter: hits BLA reporter in NOD2-RIPK2 inhibitor counterscreen | CHO BLA reporter, CCF4 FRET ratio | shares compounds with NOD2-RIPK2 inh | inhibition, % at 4.98 µM | 57% of 1,200 active;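 active means mean inhibition above the low-control mean inhibition plus three low-control SD, cut at about 11% in these data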;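 further: 0% = DMSO only wells and 100% = clavulanate high control wells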
* = called active by the depositor; ? = inconclusive; / = no result shown.

SMILES | ABHD5-PLIN5 inh | Exocytosis inh | TLR4 MyD88 comp | B2AR ag | TLR9-MyD88 inh | NOD2-RIPK2 inh | NOD2-RIPK2 conf | NOD2 BLA counter
CCOc1ccc(N=Nc2ccc(O)c3ncccc23)cc1 | 3 | 1 | / | 23 | 0 | -2 | / | /
Cc1ccccc1-c1cc2nc(NCCN3CCCC3)n(C)c(=O)c2s1 | 7 | 6 | / | / | / | 5 | / | /
COC(=O)C[C@@H]1C=C[C@H](NC(=O)Cc2ccccn2)[C@@H](CO)O1 | -1 | 5 | / | / | / | -10 | / | /
O=C(C[C@@H]1CC[C@@H]2[C@H](COC[C@H](O)CN2C(=O)Nc2ccc(F)cc2)O1)NCCc1ccncc1 | 1 | 9 | / | / | / | -3 | / | /
Cn1c(SCC(=O)NNC(=O)Nc2ccccc2)nnc1-c1ccccc1 | -5 | 4 | / | -5 | 15 | 24* | 11 | 10
N#CC(C#N)=C1C=CC=CN1/C(=C\c1ccco1)C(=O)c1ccc(Cl)cc1 | 87* | 90* | -9 | 58* | 19 | 94* | 91* | 17*
C[C@H](CO)N1C[C@H](C)[C@@H](CN(C)C(=O)c2ccncc2)OCc2cnnn2CCCC1=O | -3 | 5 | / | / | -2 | -4 | / | /
C/C(=N\Nc1ccc([N+](=O)[O-])cc1)c1cccc(N)c1 | 11 | -2 | 5 | 2 | 11 | 24* | 19 | 21*
O=S(=O)(c1cnc(Cl)c(Br)c1)N1CCc2ccccc21 | -2 | 0 | / | 56* | 12 | 27* | 35* | 5
O=C(Nc1ccc2ccccc2c1)C(c1ccccc1)n1c(=O)c(-c2cc3ccccc3[nH]2)nc2ccccc21 (configuration not stated) | -13 | -15 | / | / | / | 47* | 42* | 66*
O=C(Nc1cccs1)Nc1nnc([C@@H]2C[C@H](O)[C@@H](CO)O2)s1 | -10 | 1 | / | / | / | 6 | / | /
CN(C)c1ccc(C=Cc2nccc3ccccc23)cc1 | 9 | -9 | / | / | / | 75* | 37* | 46*
N#C/C(C(=O)Nc1ccc(Cl)cc1)=C(/S)Nc1ccccc1 | -12 | 31 | / | -12 | 7 | 26* | 24* | 2
CCOc1ccc2nc(SCC(=O)NNC(=O)c3ccco3)c(C)cc2c1 | -2 | 13 | / | 2 | -15 | 1 | / | /
O=C(/C=C/c1ccco1)NCC1(c2ccccc2)CCCC1 | -2 | -7 | -11 | -10 | -6 | 5 | / | /
Nc1cc2c(cc1Cl)-c1ccc([N+](=O)[O-])cc1C2=NO | -6 | -5 | / | -73 | 0 | 22* | 18 | 26*
Cc1cc(C)n(CC(O)Cn2c3ccc(Cl)cc3c3cc(Cl)ccc32)c(=O)n1 (configuration not stated) | 14 | -2 | -6 | 0 | 5 | -7 | / | /
CCOC(=O)c1c(C)oc2ccc(O)c(CN(C)C)c12 | 0 | 7 | -14 | -4 | 11 | -10 | / | /
N#Cc1ccc(C(C(=O)NC2CCCCC2)n2c(=O)c(-c3cc4ccccc4[nH]3)nc3ccccc32)cc1 (configuration not stated) | -7 | 3 | / | / | / | 54* | 50* | 71*
COc1ccccc1N(C)S(=O)(=O)c1ccc(C(=O)OCC(N)=O)cc1 | 1 | 2 | -3 | 15 | 7 | 50* | 1 | -4
CCN1C[C@@H]2[C@@H]3C(=O)N(Cc4ccccc4)C(=O)[C@@H]3[C@](Cc3ccccc3)(C1=O)N2C(=O)c1ccc(Br)cc1 | 3 | -6 | / | -8 | 2 | -9 | / | /
Cc1cccc(C)c1NC(=O)C(c1cccc2ccccc12)n1c(=O)c(-c2cc3ccccc3[nH]2)nc2ccccc21 (configuration not stated) | 2 | 13 | / | / | / | 42* | 38* | 64*
Nc1ccc(S(=O)(=O)NN=Cc2ccccc2[N+](=O)[O-])cc1 | 8 | -4 | / | -4 | 4 | -12 | / | /
NC(=O)c1nsc(C(=O)N(c2ccccc2F)C(C(=O)NCc2ccccc2)c2ccc(O)cc2)c1N (configuration not stated) | 15 | 39 | / | 6 | 0 | -6 | / | /
